Screens as filed in PubChem BioAssay.
HCV inhibitor – inhibitors of hepatitis C virus infection | Huh7.5.1 HCVcc-Cre infection, luciferase reporter, 44 h | Potency, µM (top dose mostly 41.8 µM), hits mostly inhibitors | 3.4% of 340,000 active | AID 651820; active = well fitted inhibition curve with a large enough effect; inconclusive = small, poorly fitted or top-dose-only effect, or another doubt; inactive = no such curve, though single readings can be large or run the other way
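Whole-lifecycle infectious HCVcc-Cre system; cells 1,000/well, compound then virus (~0.5 moi) added 4 h after plating, 44 h culture. Luciferase read 15 sec following 15 min substrate incubation, room temp.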
HCMV antiviral – human cytomegalovirus inhibition. HFF cells, HCMV-luciferase reporter, 72 h; stronger effect = lower value. activity change, negative = inhibition, % at 57.5 µM. 4.5% of 410,000 active. AID 1259415; in the data active = activity change below about -60%; inconclusive = no clear call, values can overlap the other calls; inactive = above about -39%
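Steps: HFFs plated, 16 h 37C; compounds added; HCMV-luciferase added to MOI 1 PFU/cell; 72 h 37C; OneGlo reagent, 5 min room temperature; luminescence read, normalized to controls.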
MARV entry inh – inhibitors of Marburg virus binding or cell entry | Marburg virus pseudotyped entry inhibition, cell reporter | AID 540276 | Potency, µM (top dose mostly 37.8 µM), actives largely listed as inhibitors | 1.8% of 300,000 active; calls by dose curve; tested in HEK293 cells
Lassa entry inh – blocks Lassa virus binding to or entry into cells; Lassa virus pseudotype entry inhibition, cell reporter; Potency, µM (titrated, usually from 37.9 µM), most hits filed as inhibitors; 1.2% of 300,000 active; calls by dose curve; tested in HEK293 cells; note: nearly all actives have a fitted effect of over 50% in size
FMDV inh – foot and mouth disease virus antiviral activity; FMDV antiviral cell-based qHTS; Potency, µM (titrated, usually from 57.9 µM), hits mostly inhibitors; 1.2% of 410,000 active; calls by dose curve; tested in HEK293T cells; note: read-out not given here; nearly all actives have a fitted effect of over 45% in size
Hits are given with their value; 0 = inactive; ? = inconclusive; - = no result shown; ! = repeats disagree; [ ] = another dose, or the depositor's remark. Compounds with a hit are over-represented: about 7.9% of the library has one in this group of screens.

SMILES | HCV inhibitor | HCMV antiviral | MARV entry inh | Lassa entry inh | FMDV inh
CCN(CC)CCNC(=O)c1ccc(NC(=O)Cc2cccc3ccccc23)cc1 | ? | 0 | 11.2µM | 0 | 0
Fc1ccc(COc2ccc(Br)cc2CNCc2ccncc2)cc1 | 10µM | ? | ? | 0 | ?
CCOC(=O)Cc1csc(NC(=O)Nc2ccc(Cl)cc2)n1 | 11µM | 0 | ? | ? | ?
Cc1ccc(S(=O)(=O)C2(S(=O)(=O)c3ccc(C)cc3)CC2)cc1 | 0 | 0 | 11.2µM | ? | ?
O=C(O)c1ccccc1C(=O)NCCc1ccc(Cl)cc1 | 0 | 0 | 0 | 0 | 0
COc1ccc(C(=O)Nc2ccc(NC(=O)C3CC3)cn2)cc1 | 0 | 0 | 0 | 0 | 0
CC(C)(C)c1ccc(CSc2nc(N)cc(=O)[nH]2)cc1 | ? | - | ? | 0 | 0
Cc1nn2cc(-c3ccc(Cl)cc3)nc2s1 | 0 | 0 | ? | ? | 0
Cn1c(=O)c2c(nc(CN3CCN(CCO)CC3)n2Cc2cccc3ccccc23)n(C)c1=O | ? | 0 | 12µM | 0 | 0
Cc1cc(C(=O)Nc2cccc(C)c2C)n(-c2ccccc2)n1 | 0 | -88 | 0 | ? | 0
O=C(c1cccs1)N1CCc2ccccc21 | ? | 0 | 0 | 0 | 0
CCc1nn(CC(=O)N2CCN(Cc3ccc4c(c3)OCO4)CC2)c(=O)c2cc3occc3n12 | ? | -61.1 | ? | 0 | ?
O=C(CCn1cnnn1)Nc1cccc(F)c1 | 0 | 0 | 0 | 0 | 0
CN(C)S(=O)(=O)c1cccc(C(=O)OCC(=O)Nc2sccc2C(N)=O)c1 | ? | 0 | ? | 0 | 14.1µM
COc1ccc(C(=O)NC(=S)NNC(=O)c2ccc3ccccc3n2)cc1 | 11.2µM | -97.4 | ? | ? | 0
CCOc1cc(CNCc2ccncc2)cc(Br)c1OCc1ccc(F)cc1 | 10µM | -65.0 | ? | 0 | 15.8µM
CCOC(=O)C1=C(O)c2ccccc2C(=O)/C1=C\c1ccc(CC)cc1 | ? | - | 2.1µM | ? | ?
COc1ccccc1NC(=S)NCC1CCCCC1 | ? | -66 | 0 | 0 | 0
COc1cccc(N2CCN(c3nc(C)c(C)c(=O)[nH]3)CC2)c1 | 0 | 0 | 0 | 0 | 0
COCCN(C(=O)COC(=O)c1ccc2[nH]c(C)c(C)c2c1)c1c(N)n(Cc2ccccc2)c(=O)[nH]c1=O | ? | 0 | 0 | ? | 0
N#Cc1ccccc1Cn1cc(/C=C/[N+](=O)[O-])c2ccccc21 | ? | -100.7 | ? | 23.1µM | 14.1µM
CC1CCN(C(=O)c2ccc(NS(=O)(=O)c3ccccc3)cc2)CC1 | 0 | 0 | 0 | ? | 0
O=S(=O)(N1CCCCC1)N1CCN(CC(O)COc2ccc3cc(Br)ccc3c2)CC1 (configuration not stated) | ? | ? | 0 | 0 | ?
CCSc1nnc(NC(=O)NC(C)(C(F)(F)F)C(F)(F)F)s1 | 0 | -67 | ? | ? | 0
COc1ccc(/C=C2\C(=O)ON=C2c2ccccc2)cc1OC | 0 | 0 | - | - | ?
SMILES | HCV inhibitor | HCMV antiviral | MARV entry inh | Lassa entry inh | FMDV inh
O=C(CCl)NCCNC(=O)c1cc(OCC(F)(F)F)ccc1OCC(F)(F)F | 22µM | -78 | ? | 0 | 0
O=C(Nc1nnc(-c2ccco2)o1)c1ccc([N+](=O)[O-])s1 | 8.91µM | 0 | ? | ? | 0
CCC(C)NC(=O)CSc1nc2c(sc(=S)n2Cc2ccco2)c(=O)n1-c1ccccc1 (configuration not stated) | ? | ? | 0 | ? | ?
COc1ccc(-c2n(CC(=O)OC3CC(C)CCC3C(C)C)c3ccccc3[n+]2C)cc1 (configuration not stated) | 11µM | 0 | ? | ? | 5µM
O=[N+]([O-])/C=C/c1cn(Cc2ccccc2)c2ccccc12 | 0 | -104.5 | ? | 0 | 0
CC(C)Sc1nc2c(c(=O)[nH]c(=O)n2C)n1CC(O)COc1ccccc1 (configuration not stated) | 0 | ? | 0 | ? | 0
CN=c1nc(-c2ccccc2)n(-c2ccccc2)s1 | 0 | 0 | 14µM! | 23µM | 0
CCOC(=O)Nc1ccc2c(c1)Cc1cc([N+](=O)[O-])ccc1-2 | ? | -90.0 | 0 | ? | 0
CC1=CC(C)(C)Nc2ccc(OC(=O)c3cccnc3)cc21 | ? | -91.7 | ? | ? | 28.2µM
COc1cc(OC)cc(C(=O)NNC(=O)c2ccc3ccccc3n2)c1 | ? | -75.2 | ? | ? | 0
CCC(C)NS(=O)(=O)c1ccc(S(=O)(=O)N2CC=C(c3ccc(F)cc3)CC2)cc1 (configuration not stated) | ? | -72.8 | ? | 0 | ?
CN1OC[C@@H]2CN(Cc3ccccc3)[C@H](c3cccc(Oc4ccccc4)c3)C[C@@H]21 | 0 | 0 | - | - | ?
O=C(c1cc2sccc2n1Cc1ccc(F)cc1)N1CCN(c2nc3ccccc3s2)CC1 | 3.16µM | ? | 3.55µM | 0 | ?
Cc1nc2cccnc2n1-c1cccc(C(=O)N2CCN(c3ccc(Cl)cc3)CC2)c1 | - | ? | - | ? | 13µM
COc1ccc(NC(=O)COC(=O)c2cccc(S(=O)(=O)N(C)C)c2)cc1 | 0 | 0 | ? | 0 | 0
Cc1ccc(Sc2cc(C(=O)NCCCN(C)C)c3ccccc3n2)cc1 | ? | 0 | ? | ? | 0
COc1ccc(CCN(C)C(=O)c2c(C)nn(-c3ccccc3)c2C)cc1OC | 0 | 0 | 0 | 0 | 0
O=C(CSc1nnc(-c2ccco2)c(-c2ccco2)n1)Nc1ccccc1 | ? | 0 | 0 | 0 | 0
CC(C)(C)NC(=O)NC(=O)COc1ccc(Br)cc1Br | 0 | 0 | ? | 5.8µM | ?
Cc1ccc(Sc2ncnc3onc(C)c23)c(C)c1 | 0 | 0 | - | - | 0
COc1cc2c(c(OC)c1O)-c1ccc(OC)c(=O)cc1C(NC(=O)C(F)(F)F)CC2 (configuration not stated) | 0 | -90.3 | ? | ? | 0
Cc1cccn2c(=O)c3cc(C(=O)NC(C)c4ccccc4)c(=N)n(CCCn4ccnc4)c3nc12 (configuration not stated) | 0 | -67.8 | 4.47µM | ? | 0
Fc1c(F)c(F)c(N/N=C/c2c[nH]c3ccccc23)c(F)c1F | ? | -65.4 | ? | 0 | 0
COc1ccc(C(=O)NCCS(=O)(=O)N2CCN(C(=O)c3ccco3)CC2)cc1 | 0 | 0 | 0 | 0 | 0
O=C(Nc1nc2ccc(Br)cc2s1)c1ccco1 | 0 | 0 | ? | ? | 0
CCn1c2ccccc2c2cc(/C=N/n3c(-c4cc(C)[nH]n4)n[nH]c3=S)ccc21 | ? | 0 | 5.01µM | ? | 0
O=C1c2[nH]nc(-c3ccccc3O)c2C(c2ccc(Cl)cc2)N1Cc1ccco1 (configuration not stated) | - | ? | 0 | ? | 0
